# B2AR arrestin: beta2AR (human) beta-arrestin recruitment activity | P07550 | beta-arrestin recruitment to beta2AR, cell-based reporter | Potency, µM (doses to about 46.1 µM), for the others: top-dose activation, usual class: activators | 0.02% of 330,000 active; active = well fitted activation curve with a large enough effect; inconclusive = small, poorly fitted or top-dose-only effect;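 note: potency is the fitted concentration of half-maximal effect; 0% = DMSO controls and full agonism = EC100 isoproterenol or metaproterenol; nearly all actives have a fitted effect of over 65% in size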
# Target sequence (P07550 whole entry, looked up): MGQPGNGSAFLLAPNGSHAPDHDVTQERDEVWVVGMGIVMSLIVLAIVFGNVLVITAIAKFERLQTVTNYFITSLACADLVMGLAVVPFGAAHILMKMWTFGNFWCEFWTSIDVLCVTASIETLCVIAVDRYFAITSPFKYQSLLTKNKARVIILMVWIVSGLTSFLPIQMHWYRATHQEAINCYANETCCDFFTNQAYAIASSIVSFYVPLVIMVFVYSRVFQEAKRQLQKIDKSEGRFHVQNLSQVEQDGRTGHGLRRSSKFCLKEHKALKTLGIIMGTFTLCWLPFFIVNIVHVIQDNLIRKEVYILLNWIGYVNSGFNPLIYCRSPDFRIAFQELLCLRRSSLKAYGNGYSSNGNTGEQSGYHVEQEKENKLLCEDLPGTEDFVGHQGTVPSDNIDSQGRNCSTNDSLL
# D2 antag: D2 dopamine receptor (human) antagonism; P14416; HEK293 TREx D2 cells, calcium flux, dopamine EC80; inhibition, % at 10 µM; 2% of 340,000 active; in the data active = inhibition above about 30%; inactive = below that, where a call was filed; note: 0% is about no effect
#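 Measurement of antagonist activity uses fluorescent calcium dye in inducible HEK293 T-REx D2 cells: 10 s baseline, compound addition with 180 s read, EC80 dopamine addition with a further 180 s read.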
# D2 ag-1: agonists of human D2 dopamine receptor; 0.53% of 340,000 active; P14416; activation, % at 2 µM; HEK293 T-REx D2 cells, calcium flux agonist mode;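 active = activation over 3 SD above normal in the single-dose calcium agonist read, cut at about 30% in these data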; note: 0% is about no effect
#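 Tetracycline-induced HEK293 Trex cells with D2 receptor force-coupled to calcium signaling, plated overnight at 30 C and loaded with no-wash calcium dye. Calcium flux read kinetically for 180 s after compound addition; responses flag agonists.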
# D2 ag-2: agonists of human D2 dopamine receptor (beta-arrestin). AID 624465. P14416. activation, % (test concentration not listed). 0.084% of 360,000 active. DiscoveRx PathHunter D2 beta-arrestin, luminescence, 90 min; 100% = 57 uM dopamine signal; in the data active = activation above about 40%; inconclusive = between about 15% and that limit
#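 Agonist mode: compounds alone added to overnight-plated D2 PathHunter cells for 90 min at 37 C, with 57 uM final dopamine (EC100) defining full response. Beta-arrestin recruitment detected by chemiluminescent reagent, read after 1 h at ambient temperature.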
# D2 PAM-1: positively modulates the human D2 dopamine receptor allosterically. HEK293 T-REx D2, calcium flux, EC20 dopamine potentiation. potentiation, % at 10 µM. 0.34% of 340,000 active. AID 485347;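 active = potentiation over 3 SD above the plate norm, cut at about 30% in these data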; note: 0% is about no effect
#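 Cells plated with tetracycline inducer and held overnight at 30 C; calcium dye loaded 30–90 min at room temperature; baseline taken, compound added and read 180 s; EC20 dopamine then added and read 180 s.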
# D2 PAM-2: potentiates the human D2 dopamine receptor allosterically; P14416; DiscoveRx D2 beta-arrestin cells, luminescence, 90 min; 100% = 57 uM dopamine signal; potentiation, % (test concentration not listed); 0.23% of 360,000 active; AID 624464; in the data active = potentiation above about 50%; inconclusive = mostly about 30% to 49%
#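 D2 cells co-treated with compound plus 50 nM dopamine (EC20) for 90 min at 37 deg C to detect potentiation. Beta-arrestin recruitment was read as enzyme-fragment luminescence after 1 h at ambient temperature. Full response was set by 57 uM dopamine.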
# Active calls of the source: *; ? = inconclusive; / = no result given. Most compounds without a hit are left out; they make up all but 2.4% or so of the library.
SMILES,B2AR arrestin,D2 antag,D2 ag-1,D2 ag-2,D2 PAM-1,D2 PAM-2
CCC(C)c1ccc(S(=O)(=O)N2CCN(CC(O)COCC3CCCO3)CC2)cc1 (centres undefined),0%,33*,-1,-4,-9,-9
COC(=O)c1[nH]c2cc(C)ccc2c1NC(=O)CN1CCN(c2ccccc2OC)CC1,0%,70*,0,-4,-20,-35
CC1CCCN(S(=O)(=O)c2cccc(C(=O)NCC3CCCO3)c2)C1 (centres undefined),0%,/,/,-2,/,4
Cc1ccc(-c2csc(N3N=C(c4ccccc4)/C(=C\c4ccc(N(C)C)cc4)C3=O)n2)cc1,-5%,19,0,/,6,/
COCCCn1c(SCC(=O)c2c(N)n(C3CC3)c(=O)[nH]c2=O)nnc1-c1ccccc1Cl,/,/,/,-2,/,-5
O=C(NCc1ccc(F)cc1)c1cc2sccc2n1Cc1ccc(F)cc1,0%,-5,1,/,31*,/
Nc1ccn(CC(=O)NCc2ccccn2)c(=O)n1,0%,-16,1,-2,19,-1
CC1CCC(NC(=O)c2cc3c(s2)CS(=O)(=O)C3)CC1 (centres undefined),0%,41*,1,-2,11,-10
COc1ccc(CC(=O)Nc2sc3c(c2C(N)=O)CCCC3)cc1OC,1%,3,0,6,2,5
O=S(=O)(Nc1ncccn1)c1ccc(NC(=S)N2CCN(Cc3ccc(F)cc3Cl)CC2)cc1,-1%,-6,0,-2,-2,18
CC1(C)Cc2c(c(=S)nc(-c3ccccc3)n2CCN2CCOCC2)CO1,0%,/,/,-1,/,-11
O=C(C[n+]1ccccc1)N/N=C/c1ccccc1Cl,0%,36*,0,5,-20,-1
CN1CCN(c2oc(-c3ccccc3Cl)nc2S(=O)(=O)c2ccccc2)CC1,0%,79*,1,-4,-21,-50
NC(=O)c1ccccc1NC(=O)CN1CCOCC1,0%,31*,-1,-1,13,-1
Cc1cccc(C2Nc3cccc4cccc(c34)N2)c1,-1%,/,/,-7,/,-40
CCOc1ccc(OCC)c(NS(=O)(=O)c2cc(Br)cc3c2N(C(C)=O)C(C)C3)c1 (centres undefined),/,/,-1,/,-9,/
O=C(CSc1oc(-c2ccccc2)nc1S(=O)(=O)c1ccccc1)c1ccccc1,/,/,/,/,5,/
COc1ccc(N2CCN(C(CNC(=O)c3ccco3)c3ccco3)CC2)cc1 (centres undefined),-1%,13,0,-1,10,-6
CCOC(=O)N1CCC(=NNC(=O)Cn2ccc(C(F)(F)F)n2)CC1,0%,-22,0,0,33*,-2
CCC(=O)N1c2ccc(S(=O)(=O)CCC(=O)NCCC3=CCCCC3)cc2CC1C (centres undefined),-1%,31*,0,0,-14,-35
CC(=O)N1[C@H](C)C=C[C@]1(Cc1ccccc1)C(=O)NCc1cc(F)cc(C(F)(F)F)c1,0%,-16,1,-1,-3,-9
CCNC(=O)COC(=O)CCC(=O)c1cccs1,0%,51*,-2,1,-6,-4
CC(NC(=O)CSc1nnc(-c2cccc(S(=O)(=O)N3CCCCC3)c2)o1)C12CC3CC(CC(C3)C1)C2 (centres undefined),0%,/,/,1,12,58*
Cc1cccc(C)c1NCc1n[nH]c(=S)n1-c1ccccc1,0%,51*,-2,4,8,-3
Cc1cc(NC(=O)CSc2ncn[nH]2)no1,0%,-10,1,-3,11,0
SMILES,B2AR arrestin,D2 antag,D2 ag-1,D2 ag-2,D2 PAM-1,D2 PAM-2
CCN1CCN(c2nc(-c3ccccc3)c3ccccc3n2)CC1,0%,59*,0,-3,-23,-24
Oc1cc(O)cc(/C=C/c2ccc(O)c(O)c2)c1,0%,-14,1,3,6,5
CCOc1ccc(C(=O)O/N=C(\N)c2ccccn2)cc1,-1%,2,1,?,-3,55*
COc1ccc(NC(=O)N(C2CCCCC2)C(C)c2ccco2)c(OC)c1 (centres undefined),0%,-16,-1,0,-25,-3
O=C1/C(=C\c2cc([N+](=O)[O-])ccc2O)SC(=S)N1Cc1ccc(Cl)cc1,0%,-14,90*,-7,4,-13
CCCCn1c(CN2CCN(c3cccc(Cl)c3)CC2)nc2c1c(=O)[nH]c(=O)n2C,5%,13,2,-3,-21,-26
Oc1ccc(Cc2ccccc2Cl)c(O)c1,/,/,/,2,/,-17
Cc1cc(NCC(C)C)n2ncnc2n1,0%,-8,0,-2,10,-6
CC(C)(C)c1cc[n+](/C(C(=S)NC2CC2)=C(/[O-])c2ccc(Cl)s2)cc1,0%,10,-1,0,-16,-6
Cc1ccc(CNC(=O)C(C)OC(=O)c2ccco2)cc1 (centres undefined),-1%,6,0,-2,2,-2
COc1ccc2[nH]cc(CCNC(=O)Cn3cc(C)c(=O)[nH]c3=O)c2c1,/,/,/,-2,/,/
CC1CCCN(CCCNC(=O)c2coc3nc4ccccc4nc23)C1 (centres undefined),0%,33*,0,-3,-4,-31
CCc1noc(C)c1C(=O)NNC(=O)c1nn(C)c(=O)c2ccccc12,0%,57*,0,-3,-6,-1
CN(CCOc1ccc(Cl)c(Cl)c1)Cc1ccccc1,0%,65*,0,-3,-25,-4
O=C(Nc1ccc2ccccc2c1)N1CCN(c2ncccc2C(F)(F)F)CC1,-1%,-23,0,-2,-2,-38
CC(=O)c1ccc(N2CCN(C(=O)c3cccc(Oc4ccccc4)c3)CC2)cc1,0%,35*,1,7,-5,-2
CN1CCN(c2ccccc2NC(=O)COc2ccccc2)CC1,0%,-22,0,0,-4,-12
Cc1onc(-c2ccccc2)c1C(=O)N/N=C/c1cc(Br)c(Br)o1,1%,17,-2,0,-1,-14
O=C(O)CCCC(=O)OCCc1cc2ccccc2c(=O)o1,-2%,/,/,0,/,-4
CCOC(=O)c1cccnc1SCc1cc(=O)n2ccccc2n1,0%,7,-1,1,3,-8
CCC1=C(OC(=O)N(CC)CC)N2C(=O)OC(=NCC(=O)OC)[C@]2(Cc2ccccc2)[C@H]2C1=CC[C@H]1C(=O)NC(=O)[C@H]12,-1%,53*,1,-4,-1,-6
